Source: PubChem BioAssay (Tox21)
Inconclusive results are not listed. Activity calls are given as the source filed them. Unless noted, calls come from the whole dose curve; as a rule, active = well fitted curve in the direction sought with a large enough effect in the repeat runs; inconclusive = weak or mixed curves; inactive = no such curve, though single readings can be large; an effect the other way counts as inactive or inconclusive.

Key:
[1] = A CellTox Green Cytotoxicity Assay to monitor cytotoxicity in HEK293 cells - 32 hour (AID 1224881); note: nearly all actives have a fitted effect of over 40% in size; note: potency is the fitted concentration of half-maximal effect
In short: (§1)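 Cells (HEK293, 600/well) and dye reagent are dispensed together. After 5 h at 37 C, 23 nL compound is pinned in. Plates stay at 37 C for 40 h with fluorescence read at 0h, 8h, 16h, 24h, 32h and 40h.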

[2] = A CellTox Green Cytotoxicity Assay to monitor cytotoxicity in HepG2 cells - 0 hour (AID 1224882); note: nearly all actives have a fitted effect of over 35% in size
In short: (§2)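 Cells and non-lytic dye reagent are dispensed together (600 HepG2 cells/well) and incubated 5 h before DMSO compound transfer. Kinetic fluorescence is then recorded in the same wells during 40 h at 37 C.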

[3] = A CellTox Green Cytotoxicity Assay to monitor cytotoxicity in HEK293 cells - 8 hour (AID 1224884); note: nearly all actives have a fitted effect of over 35% in size
In short: as §1

[4] = qHTS RealTime-Glo MT Cell Viability Assay in HepG2 cells - 16 hour (AID 1224885); note: nearly all actives have a fitted effect of over 50% in size
In short: (§3)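 Viability was tracked continuously by NanoLuc luminescence from prosubstrate reduced by living HepG2 cells, at successive time points over 40 h of compound exposure. Cells with reagent were preincubated 5 h at 37 °C before compound addition.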

[5] = qHTS RealTime-Glo MT Cell Viability Assay in HEK293 cells - 24 hour (AID 1224886); note: potency is the fitted concentration of half-maximal effect; nearly all actives have a fitted effect of over 50% in size
In short: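 Viability tracked continuously by luminescence as live cells reduce a prosubstrate for NanoLuc; HEK293 cells preincubated 5 h, compound-treated at 37 C, and read at 0, 8, 16, 24, 32 and 40 h.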

[6] = qHTS RealTime-Glo MT Cell Viability Assay in HEK293 cells - 8 hour (AID 1224887); note: top concentration of the series differs between compounds; nearly all actives have a fitted effect of over 50% in size
In short: (§4)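 Real-time viability in HEK293: signal arises when living cells convert a prosubstrate for NanoLuc in the medium, so luminescence tracks viable cell number. Compound (23 nL, DMSO) added 5 h post-seeding; kinetic reads at 0–40 h, 37 C.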

[7] = qHTS RealTime-Glo MT Cell Viability Assay in HepG2 cells - 0 hour (AID 1224889); note: nearly all actives have a fitted effect of over 50% in size
In short: as §3

[8] = A CellTox Green Cytotoxicity Assay to monitor cytotoxicity in HepG2 cells - 8 hour (AID 1224890); note: nearly all actives have a fitted effect of over 45% in size
In short: as §2

[9] = qHTS assay to identify small molecule antagonists of the estrogen receptor alpha (ER-alpha) signaling pathway using the BG1 cell line in the presence of 0.1 nM 17-beta-estradiol - cell viability counter screen (AID 1259241); note: nearly all actives have a fitted effect of over 40% in size
In short: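 Following 5 days in phenol red-free medium with charcoal-stripped serum, VM7Luc4E2 cells received test compounds alongside 0.1 nM 17beta-estradiol (final) at 37C for 22 hr. Live cells were then quantified via protease-substrate fluorescence.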

[10] = qHTS assay to identify small molecule HDAC inhibitors (AID 1259364); note: potency is the fitted concentration of half-maximal effect;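 note: wild-type HCT-116 cells with endogenous class I/II HDAC activity; nearly all actives have a fitted effect of over 45% in size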
In short: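 Cells (HCT-116, wild type) are seeded at 1,500 per well, incubated overnight, treated with compound in DMSO for 2 hr, then developed with HDAC-Glo I/II reagent for 30 min at room temperature.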

[11] = qHTS assay to identify small molecule HDAC inhibitors - cell viability counter screen (AID 1259365)
In short: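 HCT-116 wild-type, overnight attachment; 2hr drug exposure, 37C; CellTiter-Glo luminescent ATP readout after 30min RT.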

[12] = qHTS assay to identify small molecule agonists of the sonic hedgehog signaling (Shh) pathway - cell viability counter screen (AID 1259366); note: nearly all actives have a fitted effect of over 50% in size; note: potency is the fitted concentration of half-maximal effect
In short: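 Compounds in DMSO were pin-transferred onto 3T3 Gli1-Luc cells that had settled 4hr; plates then stood 24hr at 37C and 5% CO2. One hour before the end, CellTiter-Fluor was added and fluorescence recorded.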

[13] = qHTS assay to identify small molecule antagonists of the sonic hedgehog signaling (Shh) pathway - cell viability counter screen (AID 1259367); note: nearly all actives have a fitted effect of over 55% in size; note: potency is the fitted concentration of half-maximal effect
In short: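 Cytotoxicity was assessed in parallel with Shh reporter activity by measuring live-cell protease fluorescence (CellTiter-Fluor) in NIH/3T3 cells stably carrying Gli1-Luc, treated with compound under conditioned medium stimulation for 23 hr plus 1 hr reagent incubation.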

[14] = A CellTox Green Cytotoxicity Assay to monitor cytotoxicity in HepG2 cells - 32 hour (AID 1224883); note: nearly all actives have a fitted effect of over 50% in size; note: potency is the fitted concentration of half-maximal effect
In short: as §2

[15] = A CellTox Green Cytotoxicity Assay to monitor cytotoxicity in HEK293 cells - 16 hour (AID 1224888); note: nearly all actives have a fitted effect of over 35% in size
In short: as §1

[16] = qHTS assay to identify small molecule antagonists of the androgen receptor (AR) signaling pathway using the MDA cell line in the presence of 0.5 nM R1881 - cell viability counter screen (AID 1259242); note: nearly all actives have a fitted effect of over 45% in size; note: potency is the fitted concentration of half-maximal effect
In short: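 Steps: plate MDA-kb2 cells, rest 5 hr at 37C without CO2; pin in compounds in DMSO; add R1881 to 0.5 nM final; incubate 16 hr; add CellTiter-Fluor, 30 min; read fluorescence.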

[17] = molecular target: Estrogen receptor (Homo sapiens) (UniProt P03372); experiment: qHTS assay to identify small molecule antagonists of the estrogen receptor alpha (ER-alpha) signaling pathway using the BG1 cell line in the presence of 0.1 nM 17-beta-estradiol (AID 1259244); note: nearly all actives have a fitted effect of over 50% in size; note: potency is the fitted concentration of half-maximal effect
In short: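 Antagonist mode: compounds in DMSO are pinned onto VM7Luc4E2 reporter cells, 0.1 nM final 17beta-estradiol is added, and after 22 h at 37C luciferase luminescence is measured with ONE-Glo.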

[18] = qHTS RealTime-Glo MT Cell Viability Assay in HEK293 cells - 0 hour (AID 1224880); note: top concentration of the series differs between compounds; nearly all actives have a fitted effect of over 45% in size
In short: as §4

[19] = molecular target: Androgen receptor (Homo sapiens) (UniProt P10275); experiment: qHTS assay to identify small molecule antagonists of the androgen receptor (AR) signaling pathway using the MDA cell line in the presence of 0.5 nM R1881 (AID 1259243); note: nearly all actives have a fitted effect of over 50% in size; note: potency is the fitted concentration of half-maximal effect
In short: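 Stably transfected MDA-kb2 cells express luciferase from an MMTV promoter bearing both AR and GR response elements. Compounds plus 0.5 nM R1881 (final) were incubated 16 hr at 37C without CO2, then luminescence measured.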

[20] = qHTS assay to identify small molecule phospholipidosis (PLD) inducers (AID 1259344; active = well fitted curve in the direction sought with a large enough effect; an effect the other way counts as inactive or inconclusive)
In short: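 Cells (HepG2, 900 per well) attach for 4 h, receive LipidTOX Red and compound together, incubate 24 h at 37 C, are fixed 30 min with paraformaldehyde/Hoechst, then imaged at one site per well.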

Measured: Potency

Sequence of Estrogen receptor (Homo sapiens) (P03372 whole entry, looked up): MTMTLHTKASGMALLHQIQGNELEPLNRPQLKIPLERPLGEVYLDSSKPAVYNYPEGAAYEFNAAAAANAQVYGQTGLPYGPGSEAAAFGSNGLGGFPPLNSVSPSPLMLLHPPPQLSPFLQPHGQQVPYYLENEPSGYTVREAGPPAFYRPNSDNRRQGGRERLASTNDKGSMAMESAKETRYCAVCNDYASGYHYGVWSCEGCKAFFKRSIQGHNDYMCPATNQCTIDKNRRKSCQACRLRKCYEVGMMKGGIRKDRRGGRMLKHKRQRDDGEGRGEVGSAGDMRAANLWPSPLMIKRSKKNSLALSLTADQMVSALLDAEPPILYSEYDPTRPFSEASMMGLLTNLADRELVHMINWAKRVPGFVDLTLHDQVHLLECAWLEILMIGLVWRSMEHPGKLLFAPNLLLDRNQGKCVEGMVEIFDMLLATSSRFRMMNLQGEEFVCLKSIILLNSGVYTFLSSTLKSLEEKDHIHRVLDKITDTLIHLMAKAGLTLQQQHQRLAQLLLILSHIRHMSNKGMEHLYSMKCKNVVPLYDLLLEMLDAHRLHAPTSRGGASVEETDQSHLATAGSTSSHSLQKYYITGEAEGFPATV
Sequence of Androgen receptor (Homo sapiens) (P10275 whole entry, looked up): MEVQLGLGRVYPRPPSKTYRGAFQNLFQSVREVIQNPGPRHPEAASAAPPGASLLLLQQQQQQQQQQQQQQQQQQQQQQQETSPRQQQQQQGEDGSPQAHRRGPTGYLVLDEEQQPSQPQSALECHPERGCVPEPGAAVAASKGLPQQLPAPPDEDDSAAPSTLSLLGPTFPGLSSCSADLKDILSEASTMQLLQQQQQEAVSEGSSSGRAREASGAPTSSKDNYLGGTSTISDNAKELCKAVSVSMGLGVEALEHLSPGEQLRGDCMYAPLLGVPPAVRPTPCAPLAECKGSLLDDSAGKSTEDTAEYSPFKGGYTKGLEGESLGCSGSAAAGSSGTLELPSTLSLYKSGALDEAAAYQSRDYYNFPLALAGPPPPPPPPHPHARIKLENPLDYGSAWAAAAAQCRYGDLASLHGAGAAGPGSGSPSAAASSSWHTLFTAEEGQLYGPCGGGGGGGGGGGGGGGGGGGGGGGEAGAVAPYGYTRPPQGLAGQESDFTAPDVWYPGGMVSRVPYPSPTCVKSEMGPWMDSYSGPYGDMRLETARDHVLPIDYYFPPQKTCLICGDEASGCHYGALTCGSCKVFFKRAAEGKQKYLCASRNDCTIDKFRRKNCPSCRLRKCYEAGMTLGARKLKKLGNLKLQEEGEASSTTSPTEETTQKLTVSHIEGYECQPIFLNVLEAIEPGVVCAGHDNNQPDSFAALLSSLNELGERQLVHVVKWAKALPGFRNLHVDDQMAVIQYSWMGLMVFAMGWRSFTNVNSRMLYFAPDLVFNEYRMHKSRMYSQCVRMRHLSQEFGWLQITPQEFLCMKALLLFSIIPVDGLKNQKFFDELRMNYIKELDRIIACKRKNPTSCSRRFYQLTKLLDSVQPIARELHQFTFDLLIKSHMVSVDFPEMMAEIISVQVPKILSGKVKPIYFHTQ

O=C(N[C@H](c1ccccc1)[C@@H]1CN2CCC1CC2)c1c(Cl)ccc(C(F)(F)F)c1Cl
active: [1] 78.8 µM | [5] 70.2 µM | [12] 39.2 µM | [13] 43.9 µM
inactive: [2] | [3] | [4] | [6] | [7] | [8] | [9] | [10] | [11]

O=C1C(=O)c2cccc3cccc1c23
active: [17] 54.4 µM
not listed: [5] | [6] | [9] | [13] | [18] | [19] | [20]
inactive: all other assays above

NC(=O)CI
inactive: [18] | [2] | [6] | [9] | [16] | [17] | [11] | [12] | [13]
active: [10] 54.9 µM

O=[Se]=O
active: [14] 24.4 µM | [5] 17.3 µM | [16] 12.1 µM
not listed: [1] | [8] | [17] | [19] | [20]
inactive: all other assays above

O=[N+]([O-])C(Br)(CO)CO
active: [12] 48.6 µM | [13] 61.1 µM
not listed: [4] | [5] | [8] | [9] | [14]
inactive: all other assays above

COP(=S)(Oc1cc(Cl)c(Br)cc1Cl)c1ccccc1 (stereo unspecified)
inactive: [18] | [1] | [3] | [4] | [15] | [9] | [16] | [10] | [11] | [12]
active: [19] 27.3 µM

CNP(=O)(OC)Oc1ccc(C(C)(C)C)cc1Cl (stereo unspecified)
not listed: [1] | [5] | [6] | [14] | [19] | [20]
inactive: all other assays above
